This passage reports AC50 and activity, negative = inhibition results from PubChem BioAssay AID1851 (National Center for Advancing Translational Sciences (NCATS), 2009).

Several values for one entry are separate records, joined by “and”; a condition that tells them apart may be missing. Equal values may be shown once. The whole screen tested about 16,000 compounds, of which about 5,700 (36%) were called active. About 24% were inconclusive and are not listed. Calls follow the shape of the dose curve; as a rule, active = well fitted curve in the direction sought with a large enough effect; inconclusive = small, poorly fitted or top-dose-only effect, or effect the other way; inactive = no such curve, though single readings can be large or run the other way. Some of the results follow. The source holds several records for some structures; these can differ, active in one and inactive in another.
% is scaled to controls: 0 for no effect and ±100 for the full control effect.

This test deals with Cytochrome P450 1A2 (Homo sapiens) (UniProt P05177). Description: Cytochrome panel assay with activity outcomes. The conditions noted are these: recombinant CYP, pro-luciferin dealkylation, luminescence, p450-cyp1a2; series mostly up to 57.1 µM.
Chain of Cytochrome P450 1A2 (Homo sapiens) (P05177 whole entry, looked up): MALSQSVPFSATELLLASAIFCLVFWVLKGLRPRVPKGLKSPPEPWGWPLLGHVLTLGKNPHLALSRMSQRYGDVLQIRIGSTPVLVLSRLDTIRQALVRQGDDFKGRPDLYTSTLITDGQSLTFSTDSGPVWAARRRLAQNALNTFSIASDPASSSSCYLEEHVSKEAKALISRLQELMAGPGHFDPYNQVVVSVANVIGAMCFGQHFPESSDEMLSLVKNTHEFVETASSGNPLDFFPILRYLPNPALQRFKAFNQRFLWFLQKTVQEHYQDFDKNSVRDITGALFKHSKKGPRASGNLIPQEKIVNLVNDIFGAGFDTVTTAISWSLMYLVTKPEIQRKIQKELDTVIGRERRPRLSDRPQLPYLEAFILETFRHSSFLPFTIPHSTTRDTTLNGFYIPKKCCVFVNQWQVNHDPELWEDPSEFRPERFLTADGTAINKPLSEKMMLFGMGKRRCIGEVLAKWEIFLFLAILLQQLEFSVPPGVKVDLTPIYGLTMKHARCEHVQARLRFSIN
With `CC(C(=O)Nc1cccnc1)N1C(=O)C2C3C=CC(C3)C2C1=O` (configuration not stated), the AC50 result was “inactive”.

Regarding `CCCC(=O)Nc1nc(C(=O)OCC)cs1`, the AC50 is 15.8 µM (active).

With `COc1ccc(NC(=O)OC(C)C)cc1`, the AC50 is 11.2 µM (active).

Turning to `O=C(NC[C@@H](O)CO)c1c(I)c(C(=O)NC[C@@H](O)CO)c(I)c(N(CCO)C(=O)CO)c1I`, the AC50 entry was “inactive”.

For `CC/C(=N/Nc1ccccc1)c1cnnc(SC)n1`, the AC50 was 10 µM (active).

As to `C=CC(=O)NC(NC(=O)C=C)c1ccc(Br)cc1`, the AC50 result was “inactive”.

For `CCOC(=S)NC(=O)c1sc2ccccc2c1Cl`, the AC50 is 1.58 µM (active).

As to `COc1cccc(-c2nccc(NCc3ccc(OC)cc3OC)n2)c1`, the AC50 is 1 µM (active).

With `COc1ccc(NC(=O)N2CC[C@@]3(CCCN(C(=O)c4cc(C(F)(F)F)cc(C(F)(F)F)c4)C3)C2)cc1`, the AC50 result is “inactive”.

For the molecule `Cc1cccc(CNc2nc(-c3ccccc3CN(C)C)nc3ccccc23)c1`, the AC50 was 3.16 µM (active).

As for `CCOC(=O)CSC1=NC(=O)/C(=C\c2ccc(Cl)cc2)S1`, the AC50 is 3.55 µM (active).

As to `Cc1cc2nnc(SCC(=O)OC(C)C)n2c2ccccc12`, the concentration at half-maximal activity (AC50) is 14.1 µM (active).

For `CN(Cc1cnc2nc(N)nc(N)c2n1)c1ccc(C(=O)N[C@@H](CCC(=O)O)C(=O)O)cc1`, the AC50 result was “inactive”.

Turning to `Cn1c(N)c(C(=O)CSc2ccc3c(c2)OCCO3)c(=O)n(C)c1=O`, the AC50 is 15.8 µM (active).

For `NC(=O)c1cc[n+](CC2=C(C(=O)[O-])N3C(=O)[C@@H](NC(=O)Cc4cccs4)[C@@H]3SC2)cc1`, the activity, negative = inhibition is -15.1% [at 25.6 µM] (inactive).

For the molecule `O=c1[nH]ncn2cccc12`, the AC50 result is “inactive”.

As to `COc1cccc(C(=O)N2N=C(c3cccc(OC)c3)CC2(O)C(F)(F)F)c1` (configuration not stated), the AC50 was 14.1 µM (active).

For `CCCc1nnc(NC(=O)CCC(=O)NCc2ccccc2OC)s1`, the AC50 entry is “inactive”.

On to `N[C@@H](C(=O)O)c1ccc(C(=O)O)c(C(=O)O)c1`, for which the AC50 entry was “inactive”.

Take `COc1cc(C(=O)NCC(c2cccnc2)N2CCN(C)CC2)cc(OC)c1OC` (configuration not stated): the AC50 is 20 µM (active).

Regarding `Cc1ccccc1-c1cncnc1NCc1cccs1`, the AC50 is 3.16 µM (active).

Turning to `C[C@@H](CN(C)C)CN1c2ccccc2CCc2ccccc21`, the AC50 entry is “inactive”.

On to `CC(C)=CCC/C(C)=C/CO/N=C1/C[C@@H](O)[C@@H](O)[C@@H]2[C@@H]3C(=O)N(C4CCCCC4)C(=O)[C@H]3CC[C@H]12`, for which the activity, negative = inhibition was -2.85% [at 11.4 µM] (inactive).

As to `Nc1ccc(Sc2cnn(-c3ccccc3)c(=O)c2Cl)cc1`, the half-maximal activity concentration (AC50) is 5.01 µM (active).

On to `CCOC(=O)C(C)n1cnc2c(oc3ccccc32)c1=O` (configuration not stated), for which the AC50 is 5.62 µM (active).

As to `O=C(Nc1cccc(C(=O)Nc2ccc(S(=O)(=O)O)c3cc(S(=O)(=O)O)cc(S(=O)(=O)O)c23)c1)Nc1cccc(C(=O)Nc2ccc(S(=O)(=O)O)c3cc(S(=O)(=O)O)cc(S(=O)(=O)O)c23)c1`, the AC50 entry is “inactive”.

As to `N#Cc1c(NC(=O)C(F)(F)F)sc2c3c(=O)c4ccccc4c(=O)c=3oc3ccccc3c12`, the half-maximal activity concentration (AC50) was 1 µM (active).

Consider `COc1cc(C(=O)NCCC(C)C)c([N+](=O)[O-])cc1OC`, for which the AC50 entry was “inactive”.

For `CCn1c(C)c(C)c2cc(C(=O)Nc3cccc(Cl)c3)ccc21`, the AC50 was 3.16 µM (active).

Consider `COC(=O)C1C(O)=C(C=NCc2ccccc2)C(=O)CC1(C)C` (configuration not stated), for which the AC50 entry is “inactive”.

On to `C/C(CCN1CCCCc2nc(C)c(C)cc21)=N\OC[C@@H](O)COCc1ccco1`, for which the activity, negative = inhibition was -9.9% [at 11.4 µM] (inactive).

As for `COc1ccc(C(=O)CCN(C)C)c2ccccc12`, the AC50 is 1.58 µM (active).

For the molecule `C[C@@]12CCC(=O)C=C1CC[C@@H]1[C@@H]2[C@H](O)C[C@]2(C)[C@@H]1CC[C@]2(O)C(=O)CO`, the activity, negative = inhibition was -6.61% [at 25.6 µM] (inactive).

For the molecule `[N-]=[N+]=NC[C@@H]1O[C@@H](n2cnc3c(N)ncnc32)[C@@H]2O[C@@H]21`, the activity, negative = inhibition is -13.8% [at 11.4 µM] (inactive).

Regarding `Cc1ccccc1-c1nc(CS(=O)CC(=O)NCCN2CCN(Cc3ccccc3)CC2)c(C)o1` (configuration not stated), the AC50 result was “inactive”.

On to `Cc1cnc(NC(=O)CSc2ccc(Cl)cc2)s1`, for which the AC50 was 3.16 µM (active).

As for `COc1cccc(Cn2c(=O)cnc3cnc(OCc4ccccc4)nc32)c1`, the AC50 is 12.6 µM (active).

On to `C[C@@H]1CCCN(CP(=O)(c2ccccc2)c2ccccc2)C1`, for which the activity, negative = inhibition is -3.49% [at 11.4 µM] (inactive).

With `Cc1ccc(C2/C(=C(/O)c3ccccc3)C(=O)C(=O)N2CCN2CCOCC2)o1` (configuration not stated), the AC50 entry is “inactive”.

On to `CO/N=C/c1ccc(N2CCN(C(=O)c3ccc(Cl)cc3Cl)CC2)c([N+](=O)[O-])c1`, for which the AC50 entry is “inactive”.

With `OC(CCCN1CCCCC1)(c1ccccc1)c1ccccc1`, the activity, negative = inhibition was -1.9% [at 25.6 µM] (inactive).

On to `CCC[C@H]1C[C@H](C(=O)N[C@H]([C@@H]2O[C@H](SC)[C@@H](O)[C@H](O)[C@@H]2O)[C@H](C)O)N(C)C1`, for which the AC50 result is “inactive”.

As for `O=C(O)[C@H]1CCCNC1`, the AC50 entry is “inactive”.

As for `C=CCn1c(SCC(=O)Nc2c(C)n(C)n(-c3ccccc3)c2=O)nc2sc(C)c(-c3ccccc3)c2c1=O`, the AC50 result is “inactive”.

Turning to `COc1ccc(CC(=O)Nc2ccc(-c3noc(-c4cccc(OC)c4)n3)cc2)cc1`, the AC50 entry is “inactive”.

In the case of `CCn1c(SCC(=O)NC(=O)NCc2ccco2)nnc1-c1cccs1`, the AC50 entry was “inactive”.

As to `COc1ccc(CNc2ncnc3ccc(-c4ccoc4)cc23)c(OC)c1`, the AC50 is 1.58 µM (active).

In the case of `O=C(N/C(=C\c1cccnc1)C(=O)N1CCOCC1)c1cccc(Br)c1`, the AC50 result was “inactive”.

For `O=C(COC(=O)c1cccnc1Cl)c1ccccc1`, the AC50 is 11.2 µM (active).

For `CN(CCc1ccc(Cl)c(Cl)c1)CCN1CCCCCC1`, the AC50 is 31.6 µM (active).

Turning to `CCCN(CCC)CCNC(=O)C1CCCN(S(=O)(=O)c2ccc3c(c2)oc(=O)n3C)C1` (configuration not stated), the AC50 result is “inactive”.

In the case of `CN(Cc1ccco1)c1ccnc(-c2cccc(NS(C)(=O)=O)c2)n1`, the AC50 was 1.26 µM (active).

On to `CCC(=O)Nc1ccc2c(c1)C(=O)c1ccccc1C2=O`, for which the AC50 was 0.316 µM (active).

For `Cc1ccc(Cl)c(Nc2ccccc2C(=O)O)c1Cl`, the AC50 entry is “inactive”.

For `Cc1nn(C(=O)c2ccco2)c(C)c1Sc1ccccc1`, the AC50 is 15.8 µM (active).

Consider `COc1ccc(OC)c(S(=O)(=O)N2CCC(C(=O)NCCc3ccccc3)CC2)c1`, for which the AC50 result was “inactive”.

With `COc1ccc(C[C@@H]2C(=O)N[C@H](C)C(=O)N(C)[C@@H]3Cc4ccc(cc4)Oc4cc(ccc4O)C[C@H](C(=O)N[C@@H](C)C(=O)N[C@H](C)C(=O)N2C)N(C)C3=O)cc1`, the activity, negative = inhibition was -16.4% [at 11.4 µM] (inactive).

Take `CN=C1N[C@H](c2ccccc2)N(c2ccccc2)S1`: the AC50 was 1.26 µM (active).

Take `N#Cc1cc2nc(O)c(O)nc2cc1[N+](=O)[O-]`: the concentration at half-maximal activity (AC50) entry is “inactive and 39.8 µM (active)”.

Consider `Clc1cccc(Oc2cnc3ccccc3n2)c1`, for which the AC50 is 2.51 µM (active).

On to `O=C1C2CCC(C(O)C2)N1Cc1ccccc1` (configuration not stated), for which the AC50 entry is “inactive”.

Consider `CCCCNC(=S)NNC(=O)c1sccc1C`, for which the AC50 was 14.1 µM (active).

As for `CC(C)CC(C(=O)NCC1CCCO1)N(C(=O)Cn1nnc(-c2ccc(F)cc2)n1)c1cccc(C(F)(F)F)c1` (configuration not stated), the AC50 entry is “inactive”.

As to `Cc1cccc(CNc2ncnc3ccc(-c4cccnc4)cc23)c1`, the AC50 was 0.316 µM (active).

Regarding `Cc1cc(Oc2ccccc2)nc(-c2ccccc2)n1`, the AC50 is 1.58 µM (active).

Regarding `CC(=O)c1ccc(-n2nnnc2SCC(=O)Nc2cccc(NC(=O)c3ccco3)c2)cc1`, the AC50 is 0.501 µM (active).

Consider `Clc1ccc(COc2ccccn2)cc1Cl`, for which the AC50 entry was “inactive”.

Consider `CCCOc1ccc(C(=O)OCCN(CC)CC)cc1N`, for which the AC50 is 5.01 µM (active).

For `O=C(c1csnn1)N1CCC2(CC1)CN(c1ccccc1)C2`, the AC50 result was “inactive”.

Regarding `CC(=O)NCCNc1cc(-c2ccccc2CN(C)C)ncn1`, the AC50 entry was “inactive”.

On to `Cc1ccc(-n2nnnc2-c2cnc3ccc(Cl)cc3c2-c2ccccc2)cc1`, for which the AC50 entry is “inactive”.

In the case of `C[C@@H](C(=O)O)c1ccc(C(=O)c2cccs2)cc1`, the activity, negative = inhibition is -10.6% [at 25.6 µM] (inactive).

For `Cc1cc(C2C(C#N)=C(N)OC3=C2C(=O)CC(C)(C)C3)c(C)s1` (configuration not stated), the AC50 result is “inactive”.

With `COc1ccc(CNc2ncnc3ccc(-c4cccnc4)cc23)c(OC)c1`, the AC50 is 0.398 µM (active).

Take `Cc1c(Cl)c([N+](=O)[O-])nn1Cc1ccc(C(=O)N/N=C\c2cc(Cl)ccc2O)o1`: the AC50 was 1.58 µM (active).

As for `COc1cc(NC(=O)c2ccc(COCC(F)(F)F)cc2)cc(OC)c1OC`, the AC50 result is “inactive”.

On to `CCc1ccc2c(-c3cccc(Cl)c3)nc(=O)n(CC)c2n1`, for which the AC50 was 0.126 µM (active).

For `COC(=O)c1ccc(Oc2cc(C)nc(-n3nc(C)cc3C)n2)cc1`, the AC50 is 8.91 µM (active).

Consider `CCCS(=O)(=O)N1CCCC(C(=O)NCC2CCCO2)C1` (configuration not stated), for which the AC50 entry is “inactive”.

As for `COc1cc(C(=O)NC(=S)Nc2ccc(Cl)c(C(=O)O)c2)cc(OC)c1OC`, the AC50 result is “inactive”.

On to `O=C(c1ccccc1)c1ccc2nc(-c3ccc(NC(=O)c4ccccc4F)cc3)[nH]c2c1`, for which the AC50 entry was “inactive”.

Turning to `N=C1[C@@H](O)[C@]2(I)c3ccccc3N3C(=N)[C@H](O)[C@@H]4c5ccccc5N1[C@@H]4[C@@H]32`, the AC50 is 2.51 µM (active).

As to `FC(F)(F)c1ccccc1-c1nc(N2CCNCC2)c2ccccc2n1`, the AC50 was 10 µM (active).

Regarding `C=CCn1c(-c2cccn(Cc3ccccc3)c2=O)n[nH]c1=S`, the AC50 entry is “inactive”.

For `CCn1cc(C(=O)N/N=C(/C)c2ccc(F)cc2)c(=O)c2cc(F)c(N3CCCC3)cc21`, the AC50 result was “inactive”.

For `C=CCn1c(=O)c2c(nc(-c3ccc(S(=O)(=O)O)cc3)n2C)n(C)c1=O`, the AC50 entry was “inactive”.

Consider `COc1ccc(C(=O)Oc2cc(/C=N/NS(=O)(=O)c3ccc(C)cc3)ccc2OC)cc1`, for which the AC50 entry was “inactive”.

As to `O=C(O)CSc1nc2ccccc2[nH]1`, the activity, negative = inhibition is -19.8% [at 11.4 µM] (inactive).

Consider `COc1cc2c(cc1OC)C(C(=O)N1CCOCC1)C(c1cccs1)N(C)C2=O` (configuration not stated), for which the AC50 result is “inactive”.

For the molecule `CCOC(=O)c1c2c(n3ccccc13)C(=O)c1ccccc1C2=O`, the AC50 is 0.1 µM (active).

Regarding `O=C1[C@H]2[C@H]3[C@H](O)[C@H](O)C/C(=N/OCc4ccccc4)[C@@H]3CC[C@@H]2C(=O)N1Cc1ccc2c(c1)OCO2`, the activity, negative = inhibition is -8.98% [at 11.4 µM] (inactive).

For `COc1ccc(NC(=O)CSc2nnc(C3CC3)n2-c2ccccc2)cc1`, the AC50 result is “inactive”.

As to `C#CCOCCCC(=O)O`, the activity, negative = inhibition was -1.25% [at 11.4 µM] (inactive).

Turning to `COc1cccc2c1C(=O)c1c(O)c3c(c(O)c1C2=O)C[C@@](O)(C(=O)CO)C[C@H]3O[C@H]1C[C@@H](N)[C@H](O)[C@@H](C)O1.[W]`, the activity, negative = inhibition is -11.9% [at 11.4 µM] (inactive).

On to `CN(C)Cc1ccccc1-c1ccc2ncnc(N(C)C)c2c1`, for which the AC50 was 12.6 µM (active).

`CO/N=C(/CNC(=O)c1ccc(Cl)cc1Cl)c1ccc(Cl)cc1`: the AC50 was 2.51 µM (active).

For the molecule `Cc1noc(C)c1-c1nccc(Nc2ccc(F)cc2)n1`, the AC50 was 0.398 µM (active).

For orientation: AC50 means the concentration at which the activity in the assay is half-maximal.
